Test results taken from PubChem BioAssay.

Key:
[1] = tested on: Botulinum neurotoxin type F light chain protease (Clostridium botulinum); experiment: Botulinum neurotoxin type F light chain protease inhibition, multiplex microsphere flow cytometry, validation set (AID 588459); conditions: multiplex microsphere protease substrate cleavage assay, at 10 µM, stronger effect = higher value
[2] = target: Botulinum neurotoxin type A (Clostridium botulinum) (UniProt P0DPI0); experiment: BoNT/A light chain protease inhibitors, biochemical, multiplex microsphere flow cytometry, validation set (AID 588460); conditions: at 10 µM, stronger effect = higher value
[3] = target: Lethal factor (Bacillus anthracis) (UniProt P15917); experiment: Lethal factor protease inhibitors, Bacillus anthracis, multiplex microsphere cleavage assay, validation set (AID 588461); conditions: flow cytometry, at 10 µM, stronger effect = higher value

Measured: inhibition

O=C(COc1ccccc1)Nc1ccc2c(c1)C(=O)N(CC1CCCO1)C2=O (stereo not drawn)
inactive: [1] -0.5% | [2] -0.9% | [3] 4.5%

COc1ccc(NC(=O)C2CSC3c4ccccc4C(=O)N23)cc1 (stereo not drawn)
inactive: [1] -0.5% | [2] -0.2% | [3] -3.8%

Nc1ccc(N)c(C(=O)O)c1
inactive: [1] -6.1% | [2] -14% | [3] -7.2%

COc1ccc(-c2cc3cc(OC)c(OC)cc3c(C)n2)cc1
inactive: [1] -3.3% | [2] 1.2% | [3] 4.5%

C[C@H]1C[C@H]2[C@@H]3CCC4=CC(=O)C=C[C@]4(C)[C@@]3(Cl)[C@@H](O)C[C@]2(C)[C@@]1(O)C(=O)CO
inactive: [1] 4.5% | [2] -0.1% | [3] 2.1%

Cn1c([N+](=O)[O-])cnc1COC(N)=O
inactive: [1] 1.4% | [2] -0.6% | [3] -1.2%

COc1ccc(N2CCN(C(=S)NCc3ccccc3)CC2)cc1
inactive: [1] 2.4% | [2] -0.6% | [3] 2.2%

CN(C)C(=O)C12CCC(C)(c3nc4ccccc4nc31)C2(C)C (stereo not drawn)
inactive: [1] -1.3% | [2] -1.5% | [3] 1.8%

CC1(c2ccccc2)CC(C)(C)N2C(=O)C(=O)c3cccc1c32 (stereo not drawn)
inactive: [1] 0.5% | [2] 1.2% | [3] -0.4%

COc1ccc2[nH]c(C)c(CN3CCC(C)CC3)c(=O)c2c1
inactive: [1] -0.8% | [2] 0.1% | [3] -5.9%

CCOC(=O)[C@H]1O[C@@H]1C(=O)N[C@@H](CC(C)C)C(=O)NCCC(C)C
inactive: [1] 1.7% | [2] -1.4% | [3] -2.8%
